HCMV antiviral: blocks human cytomegalovirus replication. activity change, negative = inhibition, % at 57.5 µM. HFF cells, HCMV-luciferase reporter, 72 h; hits give low values. 410,000 compounds, 4.5% hits. AID 1259415; in the data active means activity change below about -60%; inconclusive means no clear call, values can overlap the other calls; inactive means above about -39%
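Steps: HFFs plated, 16 h 37C; compounds added; HCMV-luciferase added to MOI 1 PFU/cell; 72 h 37C; OneGlo reagent, 5 min room temperature; luminescence read, normalized to controls.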
Vaccinia Venus: inhibitors of vaccinia virus (Venus reporter); Vaccinia virus Venus reporter expression, fluorescence; Potency, µM (titrated, usually from 36.5 µM), most hits filed as inhibitors; 330,000 compounds, 0.46% hits; calls by dose curve; tested in A549 cells; further: nearly all actives have a fitted effect of over 30% in size
HCV inhibitor: inhibitors of hepatitis C virus infection. 340,000 compounds, 3.4% hits. Potency, µM (top dose mostly 41.8 µM), most hits filed as inhibitors. Huh7.5.1 HCVcc-Cre infection, luciferase reporter, 44 h; active means well fitted inhibition curve with a large enough effect; inconclusive means small, poorly fitted or top-dose-only effect, or another doubt; inactive means no such curve, though single readings can be large or run the other way
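Luciferase read-out (15 sec integration) after a 15 min room-temperature substrate step quantifies HCVcc-Cre infection. Cells, 1,000 per well, had compound added 4 h post-plating, then virus at ~0.5 moi, and were cultured 44 h.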
FMDV inh: antivirals against foot and mouth disease virus; FMDV antiviral cell-based qHTS; Potency, µM (series often up to 57.9 µM), usual class: inhibitors; 410,000 compounds, 1.2% hits; calls by dose curve; tested in HEK293T cells; further: read-out not given here; nearly all actives have a fitted effect of over 45% in size
Vaccinia mCherry: inhibitors of vaccinia virus infection (mCherry reporter signal); Vaccinia virus mCherry reporter infection, fluorescence; 310,000 compounds, 0.63% hits; AID 720579; Potency, µM (titrated, usually from 36.5 µM), most hits filed as inhibitors; calls by dose curve; tested in A549 cells; further: nearly all actives have a fitted effect of over 35% in size
Of the large screens only hits and unclear results are named; the others gave an inactive call; ! = not confirmed by another sample. Only some compounds are listed: those with a hit (about 7.3% of all), similar ones and a draw of the others.

COc1cc(/C=C/C(=O)N2CCN(C(=O)/C=C/c3cc(OC)c(OC)c(OC)c3)CC2)cc(OC)c1OC	none (no result: HCMV antiviral)
CCOC(=O)CNC(=O)CSc1ncnc2c1nnn2-c1ccc(F)cc1	HCMV antiviral -67.5 (no result: Vaccinia mCherry)
CCOc1ccc(NC(=O)CSc2nc3ccsc3c(=O)n2CCCCCC(=O)O)cc1	HCMV antiviral active! (no result: HCV inhibitor)
CCOC(=O)c1cccc(NC(=O)C2Cc3ccccc3N2C(=O)c2ccccc2)c1 (centres undefined)	none (no result: HCV inhibitor)
CC(C)CC(c1nnnn1Cc1cccs1)N1CCN(c2nc3ccccc3s2)CC1 (centres undefined)	HCMV antiviral inconclusive, FMDV inh inconclusive, Vaccinia mCherry inconclusive
CCCCn1c(N)c(N(CC)C(=O)CCNC(=O)NC23CC4CC(CC(C4)C2)C3)c(=O)[nH]c1=O	HCMV antiviral inconclusive
Cc1nc2c(c(C)c1CCC(=O)N1CCN(c3ccccc3)CC1)c(=O)n(C)c(=O)n2C	FMDV inh inconclusive (no result: HCV inhibitor)
O=C(CSc1nc(-c2ccccc2)nn1C(=O)c1ccccc1)Nc1cccc([N+](=O)[O-])c1	HCV inhibitor 25µM, FMDV inh inconclusive (no result: Vaccinia Venus, Vaccinia mCherry)
COc1ccc(CCNC(=O)CCCCCNc2nc(=S)[nH]c3ccccc23)cc1OC	HCV inhibitor 11µM, Vaccinia mCherry inconclusive
O=C1NC(Cc2ccccc2)c2nc3ccc(Cl)cc3c(=O)n2-c2cc3ccccc3cc21 (centres undefined)	none (no result: HCV inhibitor)
CC(C)CC(NC(=O)OCc1ccccc1)C(=O)NC(Cc1ccccc1)C(=O)CCl (centres undefined)	HCV inhibitor inconclusive, FMDV inh 25µM
O=C(Nc1ccccc1)Nc1ccc(Br)c(Cl)c1	HCMV antiviral -98.3, Vaccinia Venus inconclusive, HCV inhibitor 12.6µM, Vaccinia mCherry inconclusive
COCC(=O)Nc1cc(C(=O)NC2CCCc3ccccc32)c2c(c1)nc(-c1ccncc1)n2C (centres undefined)	none (no result: HCMV antiviral, HCV inhibitor)
CSc1ccccc1NC(=O)COC(=O)CCc1ccccc1	HCMV antiviral -62
Cc1c(NC(=O)c2cc(-n3cnnc3)ccc2Cl)cccc1-c1nc2ccccc2o1	HCV inhibitor inconclusive, Vaccinia mCherry inconclusive
COC1=C(Br)C(=O)c2ncccc2C1=O	HCMV antiviral -69.0, HCV inhibitor inconclusive, FMDV inh 35.5µM
O=C(Nc1ccc(-c2nc3ccccc3o2)cc1)c1cc(-n2cnnc2)ccc1Cl	HCMV antiviral -97, HCV inhibitor inconclusive (no result: Vaccinia Venus, Vaccinia mCherry)
COc1ccc(NC(=O)C2CCC(CNS(=O)(=O)c3cccc4nsnc34)CC2)cc1OC (centres undefined)	Vaccinia mCherry inconclusive (no result: HCV inhibitor)
CC1(C)N=C(N)N=C(N)N1c1ccc(OCC(=O)Nc2ccccc2)c(Cl)c1	HCMV antiviral -95, Vaccinia Venus inconclusive, Vaccinia mCherry 4µM (no result: HCV inhibitor)
COc1ccc(C(O)c2nc3ccccc3n2C)cc1OC (centres undefined)	HCMV antiviral -88, HCV inhibitor 2.8µM, FMDV inh inconclusive, Vaccinia mCherry inconclusive
COC(=O)c1ccc(NC(=O)COc2cccc3c2OC(C)(C)C3)cc1	HCV inhibitor inconclusive
CC(=O)Nc1ccc(NC(=O)COc2cccc3c2OC(C)(C)C3)cc1	none
CCc1cc(C(=O)N2CCCC(CCC(=O)N3CCN(c4ccccn4)CC3)C2)no1 (centres undefined)	HCMV antiviral inconclusive, HCV inhibitor inconclusive, FMDV inh inconclusive
CN(Cc1cccc(Cl)c1Cl)C(=O)c1ccccc1SCC(=O)N1CCCC1	HCV inhibitor 22.4µM
Cc1nnc(NC(=O)C2CC(=O)N(c3ccccc3)C2)s1 (centres undefined)	none
CC(=O)Nc1cc([N+](=O)[O-])cc(NC(C)=O)c1NC(C)=O	none (no result: HCMV antiviral, HCV inhibitor, FMDV inh)
CNc1cncc(-c2c(OC)cccc2OC)n1	HCMV antiviral -103 (no result: HCV inhibitor)
Nc1nc(-c2ccccc2)c(CCCOc2ccc(NC(=O)CBr)cc2)c(=O)[nH]1	none
CCCCn1c(SCC(=O)N(CC)C2CCS(=O)(=O)C2)nc2cc(S(N)(=O)=O)ccc21 (centres undefined)	HCMV antiviral inconclusive
COCCCN=C1NN=C(c2cc(C)n(Cc3ccccc3Cl)c2C)CS1	HCMV antiviral -64.5, HCV inhibitor inconclusive
CCOc1cc(C=C(C(=O)OC)C(=O)OC)ccc1OCc1ccc([N+](=O)[O-])cc1	Vaccinia Venus 10µM, HCV inhibitor 7.9µM, FMDV inh inconclusive (no result: Vaccinia mCherry)
CCn1c(N2CCN(S(=O)(=O)c3ccc(OC)cc3)CC2)nc2ccccc21	HCV inhibitor 10µM, FMDV inh inconclusive

Screening results (PubChem)
